# PubChem BioAssay AID1422 (Emory University Molecular Libraries Screening Center, 2008)
# About 1,300 (0.5%) of roughly 260,000 compounds were called active. Many of the other results were omitted from the sample, so actives are more common in it than they were. Unmarked numbers belong to inactive results.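 Rule for the calls: active = percent inhibition above 40 after rounding to a whole number; inactive = the rest.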
# Target: Prostaglandin E2 receptor EP2 subtype (Homo sapiens) (UniProt P43116)
# Assay: blockers of PGE2-driven EP2 cAMP signalling – TR-FRET cAMP, C6 glioma cells, primary screen (AID 1422);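 note: rat C6 glioma host cells with rolipram phosphodiesterase inhibitor present; the protocol text gives 20 µM as final concentration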
# Settings: C6 glioma cells expressing human EP2, cAMP TR-FRET, at 25 µM, hits give high values; cells stimulated with saturating PGE2 unless noted
# Prostaglandin E2 receptor EP2 subtype (Homo sapiens), sequence (P43116 whole entry, looked up): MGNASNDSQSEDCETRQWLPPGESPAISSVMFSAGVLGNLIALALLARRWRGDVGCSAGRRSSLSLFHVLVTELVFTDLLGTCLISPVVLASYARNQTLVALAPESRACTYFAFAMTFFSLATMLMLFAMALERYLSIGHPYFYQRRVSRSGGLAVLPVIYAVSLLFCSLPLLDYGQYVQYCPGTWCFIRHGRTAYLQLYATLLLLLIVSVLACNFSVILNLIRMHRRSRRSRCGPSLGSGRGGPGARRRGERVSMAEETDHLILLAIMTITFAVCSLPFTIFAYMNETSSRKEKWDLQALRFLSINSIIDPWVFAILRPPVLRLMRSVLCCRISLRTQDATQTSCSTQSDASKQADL
row,Structure (SMILES),inhibition
1,CC(=O)O[C@H]1CC[C@@]2(C)[C@@H](CC[C@H]3[C@H]2CC(=O)[C@]2(C)[C@@H]3C[C@@H](N3CC3)[C@H]2C(C)=O)C1,44% (active)
2,Cc1ccc(C(C)N2CCNCC2)c(C)c1 (stereo not given),5.45%
3,C=CCc1cc(CN2C3CCC2CC(O)(c2nccn2C)C3)cc(OC)c1O (stereo not given),10.4%
4,COc1ccc(C2=NCC(=O)N(Cc3cccnc3)c3sc4c(c32)CCCC4)cc1,7.58%
5,Cc1nc(-c2ccc(F)cc2)c(CC(=O)N(CCN(C)C)C2CCCCC2)s1,2.82%
6,COc1ccccc1CN(CCN(C)C)C(=O)Cc1nn(C)c(=O)c2ccccc12,8.64%
7,C=C1C2CC[C@@]3(C)[C@H](c4ccoc4)OC(=O)C[C@]13O[C@H]1CC(=O)C(C)(C)[C@H](C(OC(C)=O)C(=O)OC)[C@@]21C (stereo not given in full),14.4%
8,O=C1C[C@@H]2OCC=C3CN4CC[C@]56c7ccccc7N1[C@H]5[C@H]2[C@H]3C[C@H]46 (tested in a mixture with another compound),43.4% (active)
9,CC(=O)O[C@H]1CC[C@@]2(C)C(=CCC3C2CC[C@]2(C)C(=O)CCC32)C1 (stereo not given in full),13.5% [setting not given]
10,Fc1ccc2c(c1)nnn2C1CCN(Cc2nnnn2C2CCCC2)CC1,8.46%
11,CCn1cc(C(=O)c2ccco2)c2ccccc21,1.27%
12,CC[C@@](O)(C(=O)O)c1cc2n(c(=O)c1CO)Cc1cc3ccccc3nc1-2,47.7% (active)
13,COc1cc([C@@H]2c3cc4c(cc3[C@H](OC(C)=O)[C@H]3COC(=O)[C@H]23)OCO4)cc(OC)c1OC,14.4%
14,COc1cc(CN2C3CCC2CC(O)(c2ccccc2F)C3)ccc1OC(C)C (stereo not given),6.07%
15,c1ccc2[nH]c(C3CCNCC3)nc2c1,6.74%
